S1P4 antagonist = antagonists of human S1P4 receptor. S1P4-expressing cells, antagonist mode, reporter read-out. AID 1510. inhibition, % at 4.98 µM. 0.26% of 220,000 active; in the data active = inhibition above about 29%;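 note: 0% = wells stimulated with agonist and 100% = vehicle wells without agonist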
Target sequence (O95977 whole entry, looked up): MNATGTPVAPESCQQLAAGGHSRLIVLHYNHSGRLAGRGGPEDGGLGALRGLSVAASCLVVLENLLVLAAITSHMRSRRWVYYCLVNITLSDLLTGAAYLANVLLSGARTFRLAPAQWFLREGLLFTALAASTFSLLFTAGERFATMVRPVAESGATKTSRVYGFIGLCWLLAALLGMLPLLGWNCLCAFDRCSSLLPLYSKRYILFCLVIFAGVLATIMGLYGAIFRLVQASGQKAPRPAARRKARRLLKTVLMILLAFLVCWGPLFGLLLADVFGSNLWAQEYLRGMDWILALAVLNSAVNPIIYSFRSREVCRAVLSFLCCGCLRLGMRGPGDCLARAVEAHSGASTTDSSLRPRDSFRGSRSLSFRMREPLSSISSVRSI
EP2 modulator = modulators of human EP2 prostaglandin E2 receptor; EP2-expressing cells, cAMP HTRF FRET, PGE2 co-stimulation; induction, % at 25 µM; 0.83% of 260,000 active; AID 940;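 active = compounds whose cAMP rise, as percent of the full-agonist control response, exceeds 60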;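 note: rat C6 glioma line stably carrying human EP2 under a CMV promoter; the protocol text gives 20 µM as final concentration; 100% = response of wells given 1 µM PGE2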
Target sequence (P43116 whole entry, looked up): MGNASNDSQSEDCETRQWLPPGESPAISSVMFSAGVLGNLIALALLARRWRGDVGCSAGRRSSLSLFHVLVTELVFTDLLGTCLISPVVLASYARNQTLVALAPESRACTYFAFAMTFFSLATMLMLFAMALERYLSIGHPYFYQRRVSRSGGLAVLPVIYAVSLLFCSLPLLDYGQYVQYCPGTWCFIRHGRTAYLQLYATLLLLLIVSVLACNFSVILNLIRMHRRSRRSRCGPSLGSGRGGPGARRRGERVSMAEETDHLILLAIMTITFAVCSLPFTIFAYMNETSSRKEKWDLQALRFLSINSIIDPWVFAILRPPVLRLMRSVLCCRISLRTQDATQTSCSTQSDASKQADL
Pf gametocyte = kills late stage P. falciparum gametocytes; AID 743093; inhibition, % at 10.9 µM; 0.065% of 150,000 active; P. falciparum stage V gametocytes, ATP luminescence, 24 h;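 active = inhibition above the mean plus 3 SD of compounds within the control limits, set per campaign, cut at about 38% in these data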;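 note: 0% = DMSO wells and 100% = medium only without gametocytes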
S1P4 agonist = agonists of human S1P4 receptor; AID 1509; 0.35% of 220,000 active; S1P4-expressing cell line, agonist reporter assay; activation, % at 4.98 µM; in the data active = activation above about 11%;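 note: 0% = DMSO vehicle and 100% = reference agonist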
EP2 antag = inhibitors of human EP2 prostaglandin E2 receptor; P43116; 0.52% of 260,000 active; C6 glioma cells expressing human EP2, cAMP TR-FRET; cells stimulated with saturating PGE2; inhibition, % at 25 µM;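 active = percent inhibition above 40 after rounding to a whole number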;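 note: rat C6 glioma host cells with rolipram phosphodiesterase inhibitor present; the protocol text gives 20 µM as final concentration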
S1P3 antag = antagonists of human S1P3 receptor. Q99500. CHO S1P3 NFAT-BLA reporter, FRET fluorescence, antagonist mode. inhibition, % at 4.98 µM. 0.27% of 170,000 active. AID 485;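 active = inhibition above the plate cutoff, the mean inhibition of test wells on that plate plus 3 SD, cut at about 28% in these data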;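 note: cells challenged with S1P at its EC80 of 0.8 µM; blue over green emission ratio from cleaved BLA substrate after 4 h stimulation; 0% = S1P-stimulated wells and 100% = unstimulated DMSO-only wells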
S1P4 ag conf = confirmation of human S1P4 receptor agonists; shares compounds with S1P4 agonist; 7% of 740 active; activation, % at 4.98 µM; S1P4 agonist cell-based reporter assay; AID 1523; in the data active = activation above about 12%;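 note: 0% = vehicle and 100% = full reference agonist response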
S1P1 ag = counter-screen for S1P4 agonists: agonists of human S1P1 | shares compounds with S1P4 agonist | S1P1 agonist cell-based assay, activation | activation, % at 4.98 µM | 4% of 740 active | AID 1563; in the data active = activation above about 21%;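 note: 0% = vehicle wells and 100% = reference agonist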
* marks the source's active call; other numbers are inactive results; . = not tested or not shown. The list is not random: actives were taken first. Their share in the collection is about 1.9%.

SMILES | S1P4 antagonist | EP2 modulator | Pf gametocyte | S1P4 agonist | EP2 antag | S1P3 antag | S1P4 ag conf | S1P1 ag
COc1ccc(N2CCN(S(=O)(=O)c3ccc(S(=O)(=O)N4CCCC4)cc3)CC2)cc1 | . | 10.4 | . | . | 15.8 | . | . | .
c1ccc2c(c1)N1CCCN=C1N2CCN1CCCCC1 | 6.0 | -11.4 | -0.3 | 17.6* | 2.5 | -12.4 | -1.6 | 5.5
C/C(=N\NC(=O)c1ccncc1)c1cc2ccccc2oc1=O | -4.7 | -7.8 | -10.7 | -0.1 | 7.6 | -2.0 | . | .
Cc1cc(C)nc(SCc2nnc(SCC(=O)O)n2-c2ccccc2)n1 | -3.6 | 21.6 | 5.8 | 14.0* | 5.4 | 9.7 | -2.6 | -2.5
O=C(COC(=O)c1c2c(nc3ccccc13)CCN(Cc1ccccc1)C2)Nc1c(F)cccc1F | -1.4 | -26.7 | 5.4 | 57.5* | 19.1 | 8.4 | -3.0 | -4.5
CN(C)CCCNS(=O)(=O)c1ccc(N2CCC(c3ccc(Cl)cc3)=N2)cc1 | -67.5 | -33.1 | -13.4 | 96.0* | 0.1 | . | 58.6* | 153.3*
C#Cc1cccc(-n2nnc(C(C)=O)c2C)c1 | -1.9 | -10.5 | 24.3 | 68.4* | 10.5 | -3.0 | -1.9 | 0.7
Cc1ccc(CCC(=O)Nc2ccccc2F)s1 | -7.7 | -19.4 | -1.4 | 185.3* | 10.3 | -1.1 | -2.3 | -2.6
CCc1nnc(NC(=O)c2ccc(Cl)c(S(=O)(=O)N3CCc4ccccc4C3)c2)s1 | -7.8 | -49.7 | -2.8 | 19.9* | 12.1 | -1.3 | -2.0 | 1.3
CCOC(=O)c1ccc2c(c1)C(=O)N(C1CCCCC1)C2=O | -16.7 | 3.2 | 10.7 | 24.6* | 9.7 | 31.9 | -1.9 | 4.0
CCCCC(=O)NCCc1ccc(OC)cc1 | -2.1 | 12.7 | . | 25.5* | 12.1 | . | -1.8 | -3.7
CCC(C)(C(=O)NC1CCCCC1)N(Cc1cccs1)C(=O)c1ccccn1 (stereo not drawn) | 3.5 | 31.0 | 20.9 | 44.7* | 15.8 | -5.2 | -1.8 | -1.1
CCOC(=O)C1=C(C)OC(N)=C(C#N)C1c1cccc(F)c1 (stereo not drawn) | . | 23.4 | . | . | 11.5 | . | . | .
CCOc1ccc(NC(=O)Nc2cccn(Cc3ccccc3)c2=O)cc1 | -10.0 | 12.9 | 17.7 | 38.0* | 6.0 | 9.2 | -0.9 | -0.2
COc1cccc(NC(=S)N(CCc2c(C)[nH]c3ccccc23)Cc2cccs2)c1 | -7.9 | -22.3 | . | 15.8* | . | 21.2 | -1.9 | -2.5
O=c1[nH]cnc2c1sc1nc(-c3ccccc3)c3c(c12)CCCC3 | -0.4 | 48.4 | -2.9 | 0.6 | 11.0 | -13.3 | . | .
Cc1ccccc1C(=O)Nc1ncc([N+](=O)[O-])s1 | . | 0.4 | . | . | 7.5 | . | . | .
Oc1cccc(/C=N/Nc2cc(N3CCOCC3)nc(N3CCOCC3)n2)c1 | 1.8 | -6.6 | 5.9 | 13.2* | 7.3 | 10.4 | -1.8 | -7.7
CCN(CC)CCn1c(=S)[nH]c2ccccc2c1=O | -6.0 | -0.1 | . | 0.0 | 4.3 | 25.0 | . | .
O=S(=O)(NCCc1ccccc1)c1ccc(S(=O)(=O)N2CCCC2)cc1 | . | -39.8 | . | . | 7.5 | . | . | .
CC(C)NC(=O)C1CCN(C(=O)c2cc3sccc3n2Cc2ccc(F)cc2)CC1 | 1.7 | -22.0 | . | 16.0* | -4.8 | -1.6 | 0.3 | 6.9
CCOC(=O)CNc1ccc(C(=O)OCC)cc1[N+](=O)[O-] | -14.5 | 4.1 | 22.9 | 2.3 | 7.0 | 1.9 | . | .
CN(C)/C=C/C(=O)c1cnc(-c2ccc(Cl)cc2)s1 | -1.8 | -67.2 | -36.3 | 0.3 | 5.7 | -8.8 | . | .
COc1ccc(C2NC(=O)C(C#N)=C(S)N2c2cccc(C)c2)cc1OC (stereo not drawn) | -11.9 | 3.9 | 15.3 | 15.3* | 6.4 | 3.6 | -1.6 | 2.8
CC(=O)NC12CC3CC(C1)CC(C(=O)OCC(=O)NC(=O)c1cccn1C)(C3)C2 | -11.0 | -7.6 | -28.0 | -0.8 | 9.3 | 5.9 | . | .
SMILES | S1P4 antagonist | EP2 modulator | Pf gametocyte | S1P4 agonist | EP2 antag | S1P3 antag | S1P4 ag conf | S1P1 ag
Cc1ccn2c(Nc3ccccc3)c(-c3ccccn3)nc2c1 | -6.3 | 39.6 | 22.1 | -2.2 | 4.0 | -1.6 | . | .
CC(/C=N/N1CCN(c2ccccn2)CC1)=C\c1ccccc1 | -1.2 | -13.3 | 10.9 | 11.3* | 8.1 | 14.1 | -0.1 | 1.6
Cc1cccc(C)c1NC(=O)CN1CCC(c2nc3ccccc3s2)CC1 | . | -64.7 | . | . | 7.1 | . | . | .
FC(F)(F)c1cnc(Sc2nc3nccc(-c4ccc(Cl)cc4)n3n2)c(Cl)c1 | -6.4 | 31.9 | 12.8 | 0.3 | . | . | . | .
C=CCn1c(COc2cc(C)ccc2C(C)C)nnc1SCC(=O)c1c(N)n(C)c(=O)n(C)c1=O | -6.7 | -4.2 | -5.3 | 13.2* | 6.9 | -0.6 | -0.3 | 1.0
O=C(Nc1ccc(F)cc1)C1CC(=O)N2CCN=C2S1 (stereo not drawn) | . | -45.2 | . | . | 16.7 | . | . | .
O=S(=O)(c1ccc(N2CCC(c3ccc(Cl)cc3)=N2)cc1)N(CCO)CCO | -22.2 | -67.0 | -6.9 | 21.5* | 8.4 | . | 21.1* | 68.8*
Cc1cc(C)c2c(NCc3ccc(N(C)C)cc3)n[nH]c2n1 | . | -86.1 | . | . | 15.1 | . | . | .
COc1cccc(NC(=O)CSc2nnc(Cc3cccs3)n2-c2ccc(C)cc2)c1 | -2.7 | 1.9 | 9.4 | 13.0* | 4.4 | . | -2.2 | -5.0
COc1ccccc1OCC(=O)NCc1nc(-c2ccccc2)no1 | -9.5 | -2.2 | -22.1 | 76.5* | 5.9 | 0.3 | -0.5 | 1.1
Cc1ccc2nc3c(cc2c1)CN(Cc1cccs1)C(=O)CO3 | . | -41.2 | . | . | 9.4 | . | . | .
CCCc1nn(C)c(C(N)=O)c1[N+](=O)[O-] | -14.8 | 13.2 | 14.7 | 11.9* | 6.0 | 1.5 | -1.0 | 3.4
CCOC(=O)COc1ccc2nsnc2c1 | -3.0 | -11.4 | 7.6 | -1.2 | 18.9 | -14.8 | . | .
CC(=O)Oc1ccc(C(=O)N2CCOCC2)cc1 | . | -6.7 | . | . | 7.6 | . | . | .
O=C(N[C@@H](Cc1ccccc1)C(=O)OCc1ccccc1)c1nc[nH]c1C(=O)NCc1ccccc1 | 5.0 | 46.3 | -8.6 | 20.1* | 7.9 | -19.8 | 31.9* | 0.6
O=C1c2cccc3cc([N+](=O)[O-])cc(c23)C(=O)N1CCN1CCCC1 | -64.3 | -8.2 | . | 24.1* | 5.8 | -14.0 | 22.9* | 92.3*
CSc1ccccc1NC(=O)CN(C)CC(=O)NCc1ccccc1 | -7.1 | 20.8 | -0.6 | 1.1 | -1.2 | 5.6 | . | .
COc1ccc(OC)c(/C=N/NC(=O)Cc2nc3ccccc3[nH]2)c1 | -26.9 | -33.6 | . | 11.5* | 3.1 | 2.8 | -1.8 | -7.7
C/C(=N/NC(=O)c1cccs1)c1ccco1 | -6.3 | 1.6 | 2.7 | -0.7 | 4.9 | 2.1 | . | .
COc1ccc(NC(=S)N2CCCC(c3nc4cc(C)c(C)cc4[nH]3)C2)cc1 (stereo not drawn) | . | -52.1 | . | . | 12.5 | . | . | .

Source: PubChem
